KDM5B inh: Primary screen for KDM5B Histone Demethylases FDH-coupled qHTS | KDM5B demethylase, FDH-coupled NADH fluorescence (FDH is formaldehyde dehydrogenase) | Potency, µM (highest dose often 57.7 µM), hits mostly inhibitors | hit rate 2.6% among 220,000 | AID 1347165, 2019; active = well fitted inhibition curve with a large enough effect; also: 0% is about no effect; nearly all actives have a fitted effect of over 70% in size
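qHTS format, multiple compound concentrations. Buffer 50 mM HEPES pH 7.5/0.01% Tween-20; 200 nM KDM5BΔAP final; 10 min compound preincubation; substrate-mix levels 12.5 µM peptide, 25 µM α-KG, 0.25 mM NAD⁺; 30 min RT; ΔRFU.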
The depositor's hits bear a star; i = inactive. This is one part of a sample in which hits are shown more often than they occur. Potency is read from the fitted curve at half-maximal effect.

SMILES	KDM5B inh
N#Cc1ccc(CN2CCC3(CC2)CC(=O)c2ccccc2O3)cc1	32µM*
COc1ccc(Cl)cc1-c1ccc2c(c1)C(=O)N1CCN(C(=O)c3ccccc3)C[C@@H]1C(=O)N2	22µM*
CCOCCC(=O)N1CCC2(CC1)CC(c1ccccc1)C(=O)N2C (centres undefined)	i
COCC1CN(C(=O)COc2ccc(Cl)cc2C)CC12CCNCC2 (centres undefined)	i
O=C(c1ccc(N2CC[C@H](O)C2)nc1)N1CCC(N2CCOCC2)CC1	25µM*
Cc1cc(C)c(NC(=O)c2cc3c(s2)CCCCC3)c(C)c1	i
Cc1ccc(C(=O)N2CCc3cc(CNC(=O)COc4ccccc4)ccc32)cc1	i
CCOc1ccc2nc(N(Cc3cccnc3)C(=O)C3=COCCO3)sc2c1	i
CCc1ccc(NC(=O)Cc2cn(C)c3ccccc23)cc1	i
CC(C)c1nc2c(c(-c3ccc(O)cc3)n1)CN(C(=O)c1ccccc1Cl)CC2	i
CC1(O)CCCN(c2ncc(C(C)(C)C(=O)O)c(N3CCOCC3)n2)C1 (centres undefined)	i
CCC(=O)Nc1ccc(-c2csc(NC3CC3)n2)cc1	i
Cc1c(-c2ccccc2F)[nH]c2ccc(CNC(=O)C3CCNC3)cc12 (centres undefined)	28µM*
COc1cccc(C2CCCN2Cc2cc(=O)oc3cc(OC)ccc23)c1 (centres undefined)	i
CN1C(=O)C(c2ccccc2)CC12CCN(C(=O)C1CCC1)CC2 (centres undefined)	i
O=C(Nc1ccc(C(=O)N2CCOCC2)cc1)c1cc(-c2ccc(Cl)s2)nc2ccccc12	i
COc1ccc(-n2c(SCC(=O)N3CCOCC3)nc(O)cc2=O)cc1	i
O=C(Nc1ncc(-c2cccc(F)c2)c2c1OCC2)c1c[nH]c2ccccc12	i
Cc1cc(Cn2cc3c4c(cccc42)[C@H](CC(C)C)N[C@H](C(=O)NCc2cncn2C)C3)no1	i
N#Cc1cccc(COc2ccccc2C(N)=O)c1	i
O=C(CN1CCN(c2ccc(C(F)(F)F)cn2)CC1)NC1CCCCC1	i
CCCCn1nc(C(=O)NCCC(=O)O)c2ccccc2c1=O	i
CCCNC(=O)NCCc1noc(-c2cccnc2)n1	i
Cc1ccc(CN2CCCCCCNC(=O)[C@@H]3C[C@@H](C(=O)N4CCN(c5ccccn5)CC4)C[C@@H]32)o1	20µM*
Cc1noc(C)c1CCCNC(=O)c1ccc(N2CCC[C@H]2CO)nc1	i
SMILES	KDM5B inh
N#CC1CCN(C(=O)c2nc(-c3ccc(Cl)cc3Cl)c3ccccn23)CC1	28µM*
Cc1cc(C)cc(C(=O)NCC(C)C)c1	i
CCCCCCn1nc(C(=O)OC(C)C(=O)NC(N)=O)c2ccccc2c1=O (centres undefined)	i
O=C1OC(c2ccc(Br)o2)=N/C1=C/c1cc(Br)cs1	i
COc1cc(OC)c(NC2=NS(=O)(=O)C(c3ccc(C)c(C)c3)=C2C)cc1Cl	i
CN1CCCN(C(=O)c2cccs2)c2ccccc21	i
CCC1CCC(c2ccc(C(=O)CCN(C)C)cc2)CC1 (centres undefined)	i
COCCNC(=O)Cn1nc(C)c2sc(-c3ccccc3)nc2c1=O	28µM*
Cc1nn2c(c1-c1ccccc1Oc1ccccc1)N(C(=O)c1ccnn1C)CCC2	i
Cc1ccc(S(=O)(=O)C(CC(=O)c2ccc(Cl)cc2)C(=O)c2ccc(Cl)cc2)cc1 (centres undefined)	i
CC(C)(C)c1cc(N)c(O)c(Cl)c1	i
Cc1ccc(C(=O)Nc2c(-c3ccccc3)nc3ccccn23)cc1	i
O=C(NC1(C(F)(F)F)C(=O)Nc2c1c(=O)[nH]c(=O)n2Cc1ccco1)c1ccccc1F (centres undefined)	i
O=C(Cn1ccn2nc(-c3ccccc3)c(CO)c2c1=O)NCc1ccccc1Cl	20µM*
COc1cccc(-c2cc3c(=O)n(CCNC(=O)c4cccc5[nH]ccc45)ccn3n2)c1	25µM*
O=C(CN1CCN(c2ccc(F)cc2)CC1)Nc1ccnn1Cc1ccccc1Cl	i
C=Cc1ccc(CN2C(=O)N(c3ccc(C)cc3)S(=O)(=O)c3ccccc32)cc1	i
O=C(c1cc(-c2ccccc2)n[nH]1)N1CCN(C(=O)c2ccc(Br)o2)CC1	i
C[C@@H]1C(=O)O[C@H]2[C@H]1CC[C@@]1(C)Cc3sc(Nc4cccnc4)nc3[C@@H](C)[C@H]21	i
O=C(Cn1nnc(-c2ccc(Br)cc2)n1)N1CCOCC1	i
CCC(NC(=O)CC1C=CCC1)C12CC3CC(CC(C3)C1)C2 (centres undefined)	i
O=C1NCCCCCCN(Cc2ccc(F)c(F)c2)[C@H]2CCC[C@@H]12	13µM*
COc1ccc(CCc2nc3nccc(-c4cccnc4)n3n2)cc1OC	i
Cn1ccnc1C(=O)c1cccc(NC(=O)C(=O)NCc2ccccc2)c1	i
COc1ncccc1-c1cnc2[nH]cc(CC(=O)Nc3ccn(C)n3)c2c1	32µM*
SMILES	KDM5B inh
OCCC1CN(c2ccc(-c3nc(CCCc4ccccc4)no3)cn2)CCO1 (centres undefined)	20µM*
NC(=O)CO[C@@H]1CO[C@H]2[C@@H]1OC[C@@H]2NC(=O)Nc1ccccc1	i
O=C(NCc1ccc(F)cc1)C1CCCN(C(=O)c2ccc3cc[nH]c3c2)C1 (centres undefined)	i
COc1ccc(CC2C(=O)Nc3ccc(Br)cc32)cc1 (centres undefined)	i
O=C(NCc1ccc(F)cc1)C1CCN(c2nc3ccccc3o2)CC1	i
CCCCN1CCN(C(=O)C2(c3ccc(NC(=O)C(C)C)cc3)CCCCC2)CC1	i
COc1ccc(-c2ccnc(N[C@H]3CO[C@H]4[C@@H]3OC[C@@H]4NC(=O)NCc3ccccc3)n2)cc1	25µM*
O=C(CSc1ncc(-c2ccc(F)cc2)o1)Nc1cccc(Cl)c1	i
CCOC(=O)CNC(=O)NCc1cccn1Cc1c(C)cc(C)cc1C	i
Cc1ccc(CSCC(=O)NCc2ccc3c(c2)OCO3)cc1	i
Cc1ccc(NS(=O)(=O)c2ccc3c(c2)-c2oncc2CO3)cc1C	i
Cn1cc(CN2C[C@@H](CO)[C@H](NC(=O)C3CCC3)C2)c2ccccc21	i
Cc1ccc(NCC(=O)Nc2cc(Cl)ccc2-n2cncn2)cc1F	i
Cc1ccc2c(n1)N(C)[C@H](CO)CCN(Cc1cnc3ccccc3c1)C2	i
CCc1ccc(-c2nc(C3CC(=O)N(c4ccc(OC)cc4)C3)no2)cc1 (centres undefined)	i
CCN(CC)c1nc2ccccc2nc1C(=O)Nc1cccc(OC)c1	i
CCC1(CC)CCN(C(=O)CC2COc3ccc(C(=O)N(C)C)cc3N2C)C1 (centres undefined)	i
Cc1[nH]c2ccccc2c1CN1CCN(c2ccccn2)CC1	i
Cn1cc(CNc2ccc(-c3nc(CCCc4ccccc4)no3)cn2)cn1	32µM*
COC(=O)COc1nc(C(C)C)c2c(c1C#N)CCCC2	i
